Assay outcomes: PubChem, National Center for Advancing Translational Sciences (NCATS)
In the library only some 7.9% were active in any assay of this set; here they are far more common.
MCF10A rerep – inducers of DNA re-replication in MCF 10A breast cells | MCF 10A DNA re-replication, Hoechst nuclear intensity, 48 h | Potency, µM (highest dose often 46.1 µM), for inactives: at the highest dose activity, positive = re-replication, most hits filed as activators | 350,000 compounds, 2.9% hits | AID 624296; note: % of control where 0% means no effect; nearly all actives have a fitted effect of over 50% in size
HT1080-NT tox – kills 2HG-producing HT-1080-NT fibrosarcoma cells. AID 686970. Potency, µM (highest dose often 46.1 µM), without a hit: top-dose activity, negative = less viability, hits mostly cytotoxic. HT-1080-NT fibrosarcoma viability, CellTiter-Glo ATP luminescence, 48 h. 360,000 compounds, 1.6% hits;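 note: NT is the 2HG producing partner of a matched IDH1 knockdown line; 0% = DMSO-treated cells and -100% = media-only wells without cells; nearly all actives have a fitted effect of over 55% in size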
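Read-out is CellTiter-Glo luminescence after 10 minutes at room temperature, following 48 hours' compound treatment of HT-1080-NT cells (750 cells/well, RPMI, 5% FBS, 37 degrees C).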
HT1080 IDH1KD tx – kills HT-1080 cells with IDH1 knockdown. 360,000 compounds, 2% hits. Potency, µM (doses to about 46.1 µM), without a hit: top-dose activity, negative = toxicity, usual class: cytotoxic. AID 686971. HT-1080 IDH1 knockdown viability, ATP luminescence, 48 h;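 note: 0% = DMSO wells and -100% = cell-free medium wells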
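After a 2 h attachment period, IDH1KD HT-1080 cells took pin-transferred compound for 48 h at 37 °C; ATP-based luminescence after 10 min room-temperature reagent incubation reported viability.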
KB-V1 MDR tox – kills drug-selected multidrug resistant KB-V1 cells; AID 1347076; KB-V1 MDR cells viability, CellTiter-Glo, 72 h; Potency, µM (highest dose often 46.1 µM), hits mostly cytotoxic; 400,000 compounds, 3.4% hits; note: % is set by controls: 0 for no effect and ±100 for the full control effect; nearly all actives have a fitted effect of over 60% in size
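KB-V1, DMEM (no phenol red) + 10% FBS; cpd pin-transferred, titration series; 72 h, 37 degrees C; CellTiter-Glo, luminescence. Data normalized, curve-fit.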
KB-3-1 cytotox – kills parental KB-3-1 adenocarcinoma cells. KB-3-1 viability, CellTiter-Glo ATP luminescence, 72 h. Potency, µM (highest dose often 46.1 µM), actives largely listed as cytotoxic. 400,000 compounds, 1.4% hits. AID 1347075; note: % is set by controls: 0 for no effect and ±100 for the full control effect; nearly all actives have a fitted effect of over 60% in size
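KB-3-1 parental drug-naive adenocarcinoma cells in DMEM/10% FBS, incubated 72 h at 37 C with pin-transferred compounds across a concentration series. Viability by CellTiter-Glo luminescence; concentration-response curves fitted after normalization.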
SW480 rereplic – DNA re-replication induction in SW480 cells; AID 624297; 340,000 compounds, 1.8% hits; SW480 DNA re-replication, Hoechst DNA content imaging, 48 h; Potency, µM (titrated, usually from 46.1 µM), inactives show top-dose re-replication activation, actives largely listed as activators; note: % of control where 0% means no effect; nearly all actives have a fitted effect of over 55% in size
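Hoechst fluorescence of nuclei (405 nm excitation, 500-530 nm emission) measured by plate-scanning imager after 48 hr compound exposure at 37 C; re-replication scored as increased number of nuclei with elevated intensity.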
Active calls of the source: *; [ ] = dose if it differs, or a comment. Calls come from the whole dose curve; as a rule, active = well fitted curve in the direction sought with a large enough effect; inconclusive = small, poorly fitted or top-dose-only effect, or another doubt; inactive = no such curve, though single readings can be large; an effect the other way counts as inactive or inconclusive. Potency is the fitted concentration of half-maximal effect.

Screening CC1(Cc2ccccc2C#N)C(=O)Nc2ccc(OC(F)(F)F)cc21 (stereo unspecified) returned HT1080-NT tox 1.1%, HT1080 IDH1KD tx -7.7%, KB-V1 MDR tox inactive and KB-3-1 cytotox inactive.
`O=C(NC1CC1)c1ccc2c(Cl)c3c(nc2c1)CCCC3` gave MCF10A rerep inconclusive, HT1080-NT tox 1.5%, HT1080 IDH1KD tx 11.6%, KB-V1 MDR tox inactive, KB-3-1 cytotox inactive and SW480 rereplic 12.8%.
For Cc1cc(C)c(S(=O)(=O)N2CCN(C(=O)c3c(C)nn(-c4ccccc4)c3Cl)CC2)c(C)c1 the results were MCF10A rerep 28.6%, HT1080-NT tox -5.1%, HT1080 IDH1KD tx -0.8%, KB-V1 MDR tox 5.17µM*, KB-3-1 cytotox inconclusive and SW480 rereplic 8.5%.
`Cc1noc(C(=O)Nc2cccnc2)c1Cl` gave MCF10A rerep -1.6%, HT1080-NT tox 8.1%, HT1080 IDH1KD tx 17.0%, KB-V1 MDR tox inactive, KB-3-1 cytotox inactive and SW480 rereplic -10.7%.
Screening COCC(=O)N/N=C/c1c(C)[nH]n(-c2ccccc2)c1=O returned MCF10A rerep 3.3%, HT1080-NT tox -3.7%, HT1080 IDH1KD tx -18.5%, KB-V1 MDR tox inactive, KB-3-1 cytotox inactive and SW480 rereplic inconclusive.
Screening CCN(CC)S(=O)(=O)c1ccc(N2CCCC2)c(NC(=O)Cc2ccc(OC)cc2)c1 returned MCF10A rerep inconclusive, HT1080-NT tox 0.5%, HT1080 IDH1KD tx 14.1%, KB-V1 MDR tox 23.1µM*, KB-3-1 cytotox inactive and SW480 rereplic 9.7%.
Screening O=C(Nc1cccc(S(=O)(=O)N2CCCC2)c1)c1cccc(S(=O)(=O)N2CCOCC2)c1 returned MCF10A rerep 4.2%, HT1080-NT tox -3.8%, HT1080 IDH1KD tx 6.7%, KB-V1 MDR tox inactive, KB-3-1 cytotox inactive and SW480 rereplic -8.1%.
`Cc1ccc(-c2cc(-c3ccc(F)cc3)n[nH]2)c(O)c1` gave MCF10A rerep inconclusive, HT1080-NT tox 25.9µM*, HT1080 IDH1KD tx 18.4µM*, KB-V1 MDR tox inactive, KB-3-1 cytotox inconclusive and SW480 rereplic inconclusive.
`CC(C)c1c(C#N)c(N)nc(SCC(=O)c2cc3ccccc3oc2=O)c1C#N` gave MCF10A rerep 14.6µM*, HT1080-NT tox -2.5%, HT1080 IDH1KD tx -5.7%, KB-V1 MDR tox inconclusive, KB-3-1 cytotox inconclusive and SW480 rereplic inconclusive.
CCN(CC)C(=O)c1c(NC(=O)c2cccc(C)c2)sc2c1CCC(C)C2 (stereo unspecified) was read as KB-V1 MDR tox inconclusive and KB-3-1 cytotox inactive.
Screening CCCc1nc2ccccc2n1Cc1ccccc1OC returned MCF10A rerep 4.3%, HT1080-NT tox inconclusive, HT1080 IDH1KD tx -2.0%, KB-V1 MDR tox 14.6µM*, KB-3-1 cytotox inconclusive and SW480 rereplic -1.5%.
`O=C(Nc1ccccc1)C(Cl)C(=O)c1ccccc1` (stereo unspecified) gave MCF10A rerep inconclusive, HT1080-NT tox 7.7%, HT1080 IDH1KD tx 10.6%, KB-V1 MDR tox inactive, KB-3-1 cytotox inactive and SW480 rereplic 0.4%.
For O=C(Nc1ccccc1-c1nnc(SCc2ccc(Cl)cc2)o1)c1ccccc1 the results were MCF10A rerep 16.5%, HT1080-NT tox -2.4%, HT1080 IDH1KD tx -5.8%, KB-V1 MDR tox inconclusive, KB-3-1 cytotox inactive and SW480 rereplic -1.6%.
`COc1ccccc1OCC(=O)N1CCCC(Nc2ccc(C)c(C)c2)C1` (stereo unspecified) gave MCF10A rerep inconclusive, HT1080-NT tox -11.9%, HT1080 IDH1KD tx -13.5% and SW480 rereplic 10.1%.
For Cc1cc(C(=O)COC(=O)C2CCN(C(=O)c3ccc(Cl)cc3)CC2)c(C)n1CC1CCCO1 (stereo unspecified) the results were MCF10A rerep -2.3%, HT1080-NT tox -6.6%, HT1080 IDH1KD tx -8.0%, KB-V1 MDR tox inactive, KB-3-1 cytotox inactive and SW480 rereplic -0.7%.
Screening CCN1/C(=C2\SC(=S)N(Cc3ccccc3)C2=O)Sc2ccccc21 returned MCF10A rerep -2.0%, HT1080-NT tox 11.2%, HT1080 IDH1KD tx 11.7%, KB-V1 MDR tox inactive, KB-3-1 cytotox inactive and SW480 rereplic -42.2%.
For Cc1ccc(C(=O)CSc2ccc(-c3cccnc3)nn2)cc1 the results were MCF10A rerep 10.4%, HT1080-NT tox 10.3%, HT1080 IDH1KD tx 21.3%, KB-V1 MDR tox inactive, KB-3-1 cytotox inactive and SW480 rereplic 13.5%.
For COc1ccc(-c2cn(-c3ccccc3)c(=S)[nH]2)cc1OC the results were MCF10A rerep 2.5%, HT1080-NT tox -18.9%, HT1080 IDH1KD tx -9.6%, KB-V1 MDR tox inactive, KB-3-1 cytotox 3.26µM* and SW480 rereplic -5.4%.
Cc1cc(OCc2cccc(Cl)c2)c(C)cc1CN1CCOCC1 was read as MCF10A rerep 17.8%, HT1080-NT tox -6.2%, HT1080 IDH1KD tx -20.7%, KB-V1 MDR tox inactive, KB-3-1 cytotox inactive and SW480 rereplic 0.0%.
For N#CC1(NC(=O)CSc2nnc(Cc3ccccc3)o2)CCCCC1 the results were MCF10A rerep 4.0%, HT1080-NT tox -1.2%, HT1080 IDH1KD tx 5.5%, KB-V1 MDR tox inactive, KB-3-1 cytotox inactive and SW480 rereplic -2.4%.
For Cc1ccc2cc(C#N)c(NCCNC(=O)C3CCC3)nc2c1C the results were MCF10A rerep inconclusive, HT1080-NT tox -1.3%, HT1080 IDH1KD tx -0.3%, KB-V1 MDR tox 14.6µM*, KB-3-1 cytotox inconclusive and SW480 rereplic inconclusive.
COC(=O)c1c(NC(=O)c2ccccc2N(C)S(=O)(=O)c2ccccc2)sc2c1CCCC2 was read as MCF10A rerep inconclusive, HT1080-NT tox inconclusive, HT1080 IDH1KD tx inconclusive, KB-V1 MDR tox 6.51µM*, KB-3-1 cytotox 4.61µM* and SW480 rereplic 11.6µM*.
For C=CCN(CC=C)C(=S)NC(=O)c1ccc(-c2ccccc2)cc1 the results were MCF10A rerep inconclusive, HT1080-NT tox 1.8%, HT1080 IDH1KD tx -21.6%, KB-V1 MDR tox 5.8µM*, KB-3-1 cytotox inconclusive and SW480 rereplic 4.1%.
`CC(=O)NC(CC(=O)OCC(=O)N1CCN(S(=O)(=O)c2ccc(Cl)cc2)CC1)c1ccccc1` (stereo unspecified) gave MCF10A rerep -0.5%, HT1080-NT tox -2.4%, HT1080 IDH1KD tx -3.5%, KB-V1 MDR tox inactive, KB-3-1 cytotox inactive and SW480 rereplic -7.6%.
`Cc1cc2c(cc1C)CSC(c1ccccc1OC(=O)C(C)(C)C)SC2` gave MCF10A rerep 11.6µM*, HT1080-NT tox -17.1%, HT1080 IDH1KD tx -21.3%, KB-V1 MDR tox inactive, KB-3-1 cytotox inactive and SW480 rereplic 6.7%.
